Reference: PubChem BioAssay (EPA / NIEHS)
Records with an inconclusive call do not appear. Active and inactive are the calls of the source. How the source made its calls: active means hit-call score of the fitted dose curve at least 0.9, where 1 is the maximum; inconclusive means response in the unintended direction; inactive means score below 0.9.

Key:
[1] = ATG_XTT_Cytotoxicity: Cytotoxicity Assessment in the Attagene TRANS-FACTORIAL HepG2 Assay (AID 2283584)
In short: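 24 h chemical exposure of reporter-transfected HepG2; XTT signal loss vs DMSO indicates cytotoxicity.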

[2] = TOX21_p53_BLA_p2_viability: Viability Assessment in the Tox21 HCT-116 p53 Agonism Beta-lactamase Assay, Phase 2 (AID 2283591);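 further: compound exposure lasted 16 h at 37 °C; actives lower the ATP signal meaning cytotoxicity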
In short: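 HCT116 p53-bla cells, 4000/well, dosed after 5 h plating (217-fold dilution of DMSO stocks) and incubated 16 h at 37C. Viability taken as cellular ATP by CellTiter-Glo luminescence after 30 min RT; signal loss marks cytotoxicity.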

[3] = TOX21_p53_BLA_p3_viability: Viability Assessment in the Tox21 HCT-116 p53 Agonism Beta-lactamase Assay, Phase 3 (AID 2283593);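 further: cells exposed to compound for 16 h before reading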
In short: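 HCT116 cells, 4000/well, dosed 5 h after plating by pin transfer (217-fold dilution from DMSO stock) and incubated 16 h at 37C, 5% CO2. Viability read as ATP luminescence with CellTiter-Glo after 30 min at room temperature.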

[4] = target: Cellular tumor antigen p53 (Homo sapiens) (UniProt P04637); test: TOX21_p53_BLA_p2_ratio: Tox21 HCT-116 p53 Agonism Beta-lactamase Assay, Ratio, Phase 2 (AID 2283592)
Sequence of Cellular tumor antigen p53 (Homo sapiens) (P04637 whole entry, looked up): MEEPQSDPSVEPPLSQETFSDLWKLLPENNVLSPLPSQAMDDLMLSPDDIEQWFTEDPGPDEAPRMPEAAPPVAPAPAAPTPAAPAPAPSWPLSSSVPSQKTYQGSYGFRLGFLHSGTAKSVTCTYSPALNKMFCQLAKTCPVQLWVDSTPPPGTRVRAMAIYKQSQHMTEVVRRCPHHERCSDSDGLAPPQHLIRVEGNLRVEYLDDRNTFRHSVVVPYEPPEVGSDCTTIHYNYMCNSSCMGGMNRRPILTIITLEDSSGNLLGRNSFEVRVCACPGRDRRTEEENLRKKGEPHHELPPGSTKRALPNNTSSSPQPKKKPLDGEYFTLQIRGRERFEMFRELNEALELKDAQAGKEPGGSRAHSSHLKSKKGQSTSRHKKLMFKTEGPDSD
In short: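 Human colon HCT116 cells with an inducible p53 beta-lactamase reporter are exposed to test chemicals for 16 h at 37C. Reporter induction is read as the 460/530 nm emission ratio after CCF4-AM loading, normalized to DMSO.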

Compound	outcome [1]	outcome [2]	outcome [3]	outcome [4]
Cc1ccc(S(=O)(=O)N=C=O)cc1	inactive	inactive	inactive	–
CCOC(=O)C1=NOC(c2ccccc2)(c2ccccc2)C1	inactive	–	–	inactive
CCCCOCCOCCOC(C)=O	inactive	–	inactive	inactive
